# Assay results as given in PMC7862700, “An all-to-all approach to the identification of sequence-specific readers for epigenetic DNA modifications on cytosine”.
# Columns and labels:
# Experiment in all cases: DAPPL (digital affinity profiling via proximity ligation, sequencing); 10 mM Tris-HCl pH 7.5, 50 mM NaCl, 1 mM DTT, 4% glycerol, room temperature, 30 min; GST-TFs on glutathione beads, 16-mer random dsDNA library, 0.1% formaldehyde crosslink after washing; high values mean tight binding
# Details in all cases: protein: recombinant; tags: N-terminal GST; dsDNA, one strand shown
# FLI1 = target: T1, FLI1 (Homo sapiens, UniProt Q01543 1-452)
# T1 sequence: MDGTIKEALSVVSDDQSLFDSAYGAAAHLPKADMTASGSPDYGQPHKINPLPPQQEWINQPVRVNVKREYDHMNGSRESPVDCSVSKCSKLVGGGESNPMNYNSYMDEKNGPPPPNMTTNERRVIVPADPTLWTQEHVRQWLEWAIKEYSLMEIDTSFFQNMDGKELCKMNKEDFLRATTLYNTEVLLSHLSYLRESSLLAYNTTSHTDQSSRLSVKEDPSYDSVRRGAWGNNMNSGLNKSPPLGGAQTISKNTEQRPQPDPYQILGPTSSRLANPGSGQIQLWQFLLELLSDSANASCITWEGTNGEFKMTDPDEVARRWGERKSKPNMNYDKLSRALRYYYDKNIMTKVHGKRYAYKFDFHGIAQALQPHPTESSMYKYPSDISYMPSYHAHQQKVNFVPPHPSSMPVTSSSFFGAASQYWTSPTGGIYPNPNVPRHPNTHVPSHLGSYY
# Procedure, shortened: (§1)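 Binding signal is defined as a hexamer's read frequency for one factor over its frequency for the tag-only sample. To obtain reads, GST-fused human transcription factors were expressed in yeast, captured on glutathione beads, barcoded with DNA and pooled with that sample. Pools met 200 nmole of a 16-mer random double-stranded DNA library in Tris/NaCl/DTT/glycerol buffer for 30 min at room temperature before washing, 0.1% formaldehyde crosslinking, proximity ligation (BsaI/T4 ligase, 1 h, 37 °C), PCR and Illumina NextSeq500 sequencing.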
# ELK1 = target: T2, ELK1 (Homo sapiens, UniProt P19419 1-428)
# T2 sequence: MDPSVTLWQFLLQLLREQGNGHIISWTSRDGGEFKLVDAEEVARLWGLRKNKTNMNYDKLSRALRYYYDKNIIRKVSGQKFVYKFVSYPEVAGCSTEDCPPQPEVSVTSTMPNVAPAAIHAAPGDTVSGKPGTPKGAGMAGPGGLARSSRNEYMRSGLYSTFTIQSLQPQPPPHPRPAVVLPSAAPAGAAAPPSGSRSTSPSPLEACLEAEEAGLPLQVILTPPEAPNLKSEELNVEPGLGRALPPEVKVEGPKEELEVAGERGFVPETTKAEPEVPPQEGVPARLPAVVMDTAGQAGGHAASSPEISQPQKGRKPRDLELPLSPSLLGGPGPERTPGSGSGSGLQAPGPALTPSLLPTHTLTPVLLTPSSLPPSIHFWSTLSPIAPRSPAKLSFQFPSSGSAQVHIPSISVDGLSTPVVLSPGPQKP
# Procedure, shortened: as §1
# GABPA = target: T3, GABPA (Homo sapiens, UniProt Q06546 1-454)
# T3 sequence: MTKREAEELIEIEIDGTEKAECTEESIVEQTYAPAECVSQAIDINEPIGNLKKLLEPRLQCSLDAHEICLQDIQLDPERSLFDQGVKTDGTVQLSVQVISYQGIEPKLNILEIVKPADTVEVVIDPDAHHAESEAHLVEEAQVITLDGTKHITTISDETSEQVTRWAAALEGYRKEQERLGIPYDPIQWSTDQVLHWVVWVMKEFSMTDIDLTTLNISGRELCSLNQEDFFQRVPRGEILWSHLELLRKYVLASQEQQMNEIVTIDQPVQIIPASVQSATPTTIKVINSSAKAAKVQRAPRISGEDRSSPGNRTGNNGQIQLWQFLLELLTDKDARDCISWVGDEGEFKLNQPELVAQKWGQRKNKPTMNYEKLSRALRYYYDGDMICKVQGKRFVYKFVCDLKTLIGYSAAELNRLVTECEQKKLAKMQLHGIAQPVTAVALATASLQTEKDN
# Procedure, shortened: as §1
# ERG = target: T4, ERG (Homo sapiens, UniProt P11308 1-479)
# T4 sequence: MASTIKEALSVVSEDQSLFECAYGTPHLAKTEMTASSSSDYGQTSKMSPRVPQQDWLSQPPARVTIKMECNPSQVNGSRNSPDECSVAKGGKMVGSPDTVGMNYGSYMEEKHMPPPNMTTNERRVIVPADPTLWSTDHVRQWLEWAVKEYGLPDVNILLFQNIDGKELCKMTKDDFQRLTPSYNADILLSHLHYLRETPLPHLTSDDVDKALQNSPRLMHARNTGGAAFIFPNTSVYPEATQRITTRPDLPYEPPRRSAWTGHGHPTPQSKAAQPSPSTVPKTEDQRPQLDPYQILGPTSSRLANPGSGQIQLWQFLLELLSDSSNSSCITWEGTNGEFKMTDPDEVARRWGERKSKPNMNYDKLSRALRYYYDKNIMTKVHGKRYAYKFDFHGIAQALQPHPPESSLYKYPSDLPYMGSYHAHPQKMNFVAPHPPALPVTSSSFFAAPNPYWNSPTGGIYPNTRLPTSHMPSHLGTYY
# Procedure, shortened: as §1
# ELF1 = ELF1 (Homo sapiens, UniProt P32519 1-619)
# ELF1, sequence (P32519 whole entry): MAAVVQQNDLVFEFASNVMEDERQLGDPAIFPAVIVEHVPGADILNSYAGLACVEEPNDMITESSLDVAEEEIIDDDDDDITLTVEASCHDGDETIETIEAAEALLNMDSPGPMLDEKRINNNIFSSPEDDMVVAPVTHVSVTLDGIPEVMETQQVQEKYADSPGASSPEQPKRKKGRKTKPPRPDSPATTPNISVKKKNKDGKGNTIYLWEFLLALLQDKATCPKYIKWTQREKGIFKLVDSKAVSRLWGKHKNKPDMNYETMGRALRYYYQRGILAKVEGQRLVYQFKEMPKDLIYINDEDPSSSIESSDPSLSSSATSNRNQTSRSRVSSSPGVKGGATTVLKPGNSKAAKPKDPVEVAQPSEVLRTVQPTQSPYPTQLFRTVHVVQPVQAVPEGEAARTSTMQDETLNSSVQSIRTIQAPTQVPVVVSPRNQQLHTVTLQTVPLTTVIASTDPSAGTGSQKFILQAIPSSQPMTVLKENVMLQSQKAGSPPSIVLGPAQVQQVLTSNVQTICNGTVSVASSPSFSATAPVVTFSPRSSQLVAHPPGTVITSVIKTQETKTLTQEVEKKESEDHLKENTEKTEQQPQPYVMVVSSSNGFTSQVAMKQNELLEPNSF
# Procedure, shortened: as §1
# EHF = target: T5, EHF (Homo sapiens, UniProt Q9NZC4 1-300)
# T5 sequence: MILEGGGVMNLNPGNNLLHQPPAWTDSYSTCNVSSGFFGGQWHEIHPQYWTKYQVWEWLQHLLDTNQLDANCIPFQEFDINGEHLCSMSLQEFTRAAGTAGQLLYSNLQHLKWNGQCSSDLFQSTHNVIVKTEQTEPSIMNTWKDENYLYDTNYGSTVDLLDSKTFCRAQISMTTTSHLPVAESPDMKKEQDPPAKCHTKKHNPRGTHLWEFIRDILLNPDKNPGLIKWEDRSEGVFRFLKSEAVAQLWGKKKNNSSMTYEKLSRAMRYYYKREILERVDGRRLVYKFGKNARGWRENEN
# Procedure, shortened: as §1
# SPI1 = SPI1 (Homo sapiens, UniProt P17947 1-270)
# Procedure, shortened: as §1
# SPIB = SPIB (Homo sapiens, UniProt Q01892 1-262)
# SPIB, sequence (Q01892 whole entry): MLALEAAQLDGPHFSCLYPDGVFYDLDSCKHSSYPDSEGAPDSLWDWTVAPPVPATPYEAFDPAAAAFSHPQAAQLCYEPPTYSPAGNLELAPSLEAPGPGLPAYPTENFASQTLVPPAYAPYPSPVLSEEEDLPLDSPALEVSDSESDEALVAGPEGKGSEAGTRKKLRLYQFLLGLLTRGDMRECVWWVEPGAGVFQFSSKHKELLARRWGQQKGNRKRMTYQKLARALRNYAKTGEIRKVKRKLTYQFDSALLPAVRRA
# Procedure, shortened: as §1
# ELK3 = target: T6, ELK3 (Homo sapiens, UniProt P41970 1-407)
# T6 sequence: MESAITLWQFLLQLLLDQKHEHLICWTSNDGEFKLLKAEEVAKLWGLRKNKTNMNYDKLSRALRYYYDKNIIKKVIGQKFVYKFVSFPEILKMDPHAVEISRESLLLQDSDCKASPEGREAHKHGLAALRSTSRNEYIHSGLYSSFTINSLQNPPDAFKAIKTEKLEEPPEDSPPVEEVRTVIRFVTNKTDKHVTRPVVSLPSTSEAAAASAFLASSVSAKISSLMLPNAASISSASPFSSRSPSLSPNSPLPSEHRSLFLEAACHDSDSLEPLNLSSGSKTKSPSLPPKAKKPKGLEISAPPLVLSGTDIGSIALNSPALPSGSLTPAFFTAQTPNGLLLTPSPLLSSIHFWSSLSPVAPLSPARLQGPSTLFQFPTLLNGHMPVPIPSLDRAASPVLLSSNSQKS
# Procedure, shortened: as §1
sequence,measurement,setting,value
GATGAA,binding signal,FLI1,"1.23 fold enrichment (6-mer frequency, TF over GST control)"
same,binding signal,ELK1,"1.26 fold enrichment (6-mer frequency, TF over GST control)"
same,binding signal,GABPA,"1.2 fold enrichment (6-mer frequency, TF over GST control)"
same,binding signal,ERG,"1.17 fold enrichment (6-mer frequency, TF over GST control)"
same,binding signal,ELF1,"1.18 fold enrichment (6-mer frequency, TF over GST control)"
same,binding signal,EHF,"1.15 fold enrichment (6-mer frequency, TF over GST control)"
same,binding signal,SPI1,"1.1 fold enrichment (6-mer frequency, TF over GST control)"
same,binding signal,SPIB,"1.24 fold enrichment (6-mer frequency, TF over GST control)"
same,binding signal,ELK3,"1.11 fold enrichment (6-mer frequency, TF over GST control)"
